Measured values as given in the supplement of paper PMC10338343.
± gives the standard deviation.

System: MILI (PIWIL2) piRISC loaded with piRNA #1 (26 nt)
Test: pre-steady-state target cleavage rate (min^-1); guide: piRNA #1 5'p-UGAGGUAGUAGGUUGUAUAGUAUCCA; MIWI and MILI are mouse PIWI proteins and EfPiwi is from a freshwater sponge; tags in brackets are library labels; higher = faster piRNA-guided slicing of the target
Settings: auxiliary factor: 500 nM mouse GTSF1
How it was run: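 Cleave-'n-Seq measured uncleaved targets by sequencing after a transcribed, DNA-blocked target RNA library […] was mixed with 1 nM active affinity-purified piRISC holding one synthetic guide, with or without 500 nM GTSF1 partner protein, at 33 °C in HEPES–potassium acetate buffer for 0–8 or 0–960 min. Counts were normalised to depth and to weakly complementary targets, three trials were pooled, and k3 was capped at 0.0001 min^-1. A burst-and-steady-state fit gave the pre-steady-state cleavage rate.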
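Also: 1 nM active piRISC with 0.1 nM target library at 33 °C single turnover.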

Sequence	pre-steady-state target cleavage rate
GGAGACCUAUGAUAUCAACCUACGUACCUCA	0.00296 ± 0.0024
GGAGACCUAUGAAUAGAACCUACUACCUCA	0.00534 ± 0.0016
GGAGAGGAUUCUAUAGAACCUACUACCUCA	0.157 ± 0.011
GGAGACCUAUCUAUACAAACUACUACCUCA	0.171 ± 0.015
GGAGACCUAUGUAUACUACCUAGUACCUCA	0.00575 ± 0.0022
GGAGAGGAAACUAUAGAACCUACUACCUCA	0.178 ± 0.018
GGAGACCUAUGAUAUGUACCUACUUGCUCA	< 0.0001
GGAGACCUAUGUUUAGAACCUACUACCUCA	0.00346 ± 0.0023
GGAGACCUAACUAUACAACCUAACUACCUCA	0.00748 ± 0.0037
GGAGACCUAUGAAUACAAGCUAGUACCUCA	0.0081 ± 0.0031
GGAGACCUAUCAAUACAACCAACUACCUCA	0.00756 ± 0.0033
GGAGACCUUACUAUACAACCUACUUCCACA	0.0518 ± 0.013
GGAGACCUAUCUAAACAACGUACUACCUCA	0.00647 ± 0.0027
GGAGACCUUACUAUACAACCUACAUGCUCA	0.0591 ± 0.012
GGAGACCUAUGUAUAGUUCCUACUACCUCA	0.00602 ± 0.0021
GGAGACCUAUCUAUACAACGUACUACCUGA	0.00689 ± 0.0021
GGAGACCUAUCUAUACAACCUAGUUCCUCA	0.0148 ± 0.0059
GGAGACCUUACUAAAGAACCUACUACCUCA	0.105 ± 0.011
GGAGACCUAAGUAUACAACCAACUACCUCA	0.00465 ± 0.0039
GGAGACCUAUGAUAUGUUGCUUGAACCUCA	< 0.0001

Sequence	pre-steady-state target cleavage rate
GGAGACCUAUGAAUACAACCUACAACCUCA	0.0078 ± 0.0029
GGAGACCUAUGAUAUCAAGCUACUACCUGA	0.00472 ± 0.003
GGAGAGGAUACUAUUGAACCUACUACCUCA	0.124 ± 0.011
GGAGAGGAGUACUAUACAACCUACUACCUCA	0.0702 ± 0.0063
GGAGACCAAACUAUACAACCUAGUACCUCA	0.0169 ± 0.0096
GGAGACCUUACUAUACAACCUACAUGGAGA [g8:g22:cont:t1A]	0.00299 ± 0.0029
GGAGACGAUACUAUACAACCUACGACCUCA	0.146 ± 0.019
GGAGACCUAACUAUUCAACCUACUAGCUCA	0.089 ± 0.024
GGAGACCUAUGAUAUGUUGCUACUUCCACA	< 0.0001
GGAGACCUAACUAAACAACCUACUUCCUCA	0.0346 ± 0.013
GGAGACCUAUCUAUACAAGCUACAACCUCA	0.169 ± 0.015
GGAGACCUUUCUAUACUACCUACUACCUCA	0.0739 ± 0.011
GGAGACCUUACUAUACAACCAACUACGUCA	0.00333 ± 0.0023
GGAGACCUUACUAUACAACCUACUAACUCA	0.0948 ± 0.017
GGAGACCUAUGAUAUCAUGGUACUACCUCA	< 0.0001
GGAGACCUUACUAUACAACCUAAUACCUCA	0.102 ± 0.014
GGAGACCAUACUUUACAACCUACAACCUCA	0.14 ± 0.018
GGAGACCUUACUAAUGAACCUACUACCUCA	0.00805 ± 0.0017
GGAGACCUAUGAAUACAACCUACUACUUCA	0.00709 ± 0.0022
GGAGAGUAUACUAUACAACCUACUACCUCA	0.184 ± 0.011
